Laboratory results: PubChem BioAssay
The source made the active and inactive calls.

What was measured:
[1] = tested on: Human papillomavirus type 1a protein E7 (residues 44-93); test: HPV1a E7 fragment binders on microarrays, primary screen, biochemical, small-molecule microarray, residues 44-93, 635 nm fluorescence (AID 1108); details: small-molecule microarray binding, fluorescence 635 nm; higher = more signal;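 further: E7 fragment applied at 1 µg/mL in TBST for 1 h at 4 C; score combines spot fluorescence with its signal to noise ratio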
[2] = modulators of HCV replicon luciferase signal, primary screen, HCV replication inhibitor project, Huh7 cells, luciferase reporter (AID 1109); details: 48 h, higher = more signal;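 further: huh7 hepatoma cells harbouring a luciferase neomycin HCV replicon reporter; luciferase luminescence as measure of HCV replicon replication; test concentration not given here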
[3] = target: Left-right determination factor 2 (Homo sapiens) (UniProt O00292); test: LEFTY2 binders on small-molecule microarrays, primary screen, biochemical, small-molecule microarray, 635 nm fluorescence scan (AID 1110); details: LEFTY2 binding, higher = more signal
Left-right determination factor 2 (Homo sapiens), sequence (O00292 whole entry, looked up): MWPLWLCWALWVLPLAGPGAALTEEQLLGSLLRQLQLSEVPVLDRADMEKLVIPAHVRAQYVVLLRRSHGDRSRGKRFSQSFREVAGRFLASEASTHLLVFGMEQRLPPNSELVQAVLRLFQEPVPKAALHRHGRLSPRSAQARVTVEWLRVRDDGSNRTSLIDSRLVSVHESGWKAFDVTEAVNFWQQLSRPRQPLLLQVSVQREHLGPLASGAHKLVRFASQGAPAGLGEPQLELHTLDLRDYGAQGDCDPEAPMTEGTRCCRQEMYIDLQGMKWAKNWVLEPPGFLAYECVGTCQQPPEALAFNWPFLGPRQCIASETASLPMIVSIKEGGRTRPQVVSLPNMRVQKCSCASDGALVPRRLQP

[4] = target: Calmodulin-1 (Homo sapiens) (UniProt P0DP23); test: CALM1 binders on microarrays, EGTA buffer, profiling panel, biochemical, small-molecule microarray, Cy5-labelled CALM1 (AID 1111); details: Cy5-CALM1 binding fluorescence, higher = more signal;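 further: labelled calmodulin applied in Tris saline Tween buffer holding calcium plus EGTA and DTT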
[5] = target: Calmodulin-1 (Homo sapiens) (UniProt P0DP23); test: calcium-bound CALM1 binders on microarrays, profiling panel, artefact control for SMM control-protein annotation, biochemical, small-molecule microarray, Cy5-labelled CALM1, plus calcium (AID 1112); details: Cy5-CALM1 binding fluorescence, higher = more signal;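 further: score merges spot fluorescence with signal to noise from triplicate slides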
[6] = small-molecule microarray binders of probe aWnt5a, primary screen, biochemical, biotinylated probe, 635/667 nm fluorescence (AID 1113); details: higher = more signal;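 further: score merges 667 nm fluorescence intensity with signal-to-noise per printed feature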
[7] = small-molecule microarray binders of probe aShh, primary screen, biochemical, biotinylated probe, 635/667 nm fluorescence (AID 1114); details: higher = more signal;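 further: probe is biotin-labelled aShh protein from a stem cell growth factor screen; measures binding of labelled protein to compounds printed on the slide; score merges feature fluorescence at 667 nm with signal-to-noise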
[8] = small-molecule microarray binders of probe aNog, primary screen, biochemical, biotinylated probe, 635/667 nm fluorescence (AID 1115); details: higher = more signal;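 further: probe is biotinylated aNog protein used at 0.15 µg/mL for 1 h at 4 C; z-score combines 667 nm fluorescence of each spot with its signal to noise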
[9] = target: Torsin-1A-interacting protein 1 (Homo sapiens) (UniProt Q5JTV8); test: LAP1 binders from COS7 cell lysate, primary screen, small-molecule microarray, 635/667 nm fluorescence (AID 1116); details: COS7-hLAP1 lysate binding, 635 nm fluorescence, higher = more signal
Torsin-1A-interacting protein 1 (Homo sapiens), sequence (Q5JTV8 whole entry, looked up): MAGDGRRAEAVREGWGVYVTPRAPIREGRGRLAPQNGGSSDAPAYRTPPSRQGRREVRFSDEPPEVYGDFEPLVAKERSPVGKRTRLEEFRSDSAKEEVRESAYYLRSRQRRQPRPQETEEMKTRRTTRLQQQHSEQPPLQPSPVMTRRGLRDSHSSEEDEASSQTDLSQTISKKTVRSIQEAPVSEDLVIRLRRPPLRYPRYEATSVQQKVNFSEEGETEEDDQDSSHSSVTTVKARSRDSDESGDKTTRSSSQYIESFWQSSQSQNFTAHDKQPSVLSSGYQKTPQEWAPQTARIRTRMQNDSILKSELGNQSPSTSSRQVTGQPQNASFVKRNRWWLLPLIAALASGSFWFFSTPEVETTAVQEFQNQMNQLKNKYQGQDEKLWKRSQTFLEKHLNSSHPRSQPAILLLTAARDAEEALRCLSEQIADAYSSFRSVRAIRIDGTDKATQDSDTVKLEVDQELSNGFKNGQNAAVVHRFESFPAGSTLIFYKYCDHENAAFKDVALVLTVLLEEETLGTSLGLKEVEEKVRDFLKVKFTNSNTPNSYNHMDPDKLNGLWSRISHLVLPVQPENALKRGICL

[10] = target: Alpha-bungarotoxin (Bungarus multicinctus) (UniProt P60615); test: alpha-bungarotoxin binders on microarray, profiling panel, artefact control for SMM control protein annotation, biochemical, small-molecule microarray, Alexa647 label, 635/667 nm fluorescence (AID 1117); details: alpha-BTX-A647 binding fluorescence, higher = more signal
Alpha-bungarotoxin (Bungarus multicinctus), sequence (P60615 whole entry, looked up): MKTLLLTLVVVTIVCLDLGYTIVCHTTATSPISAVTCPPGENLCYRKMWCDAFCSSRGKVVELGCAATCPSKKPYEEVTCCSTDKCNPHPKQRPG

[11] = target: Albumin (Bos taurus) (UniProt P02769); test: bovine serum albumin binders on microarray, profiling panel, artefact control for SMM control protein annotation, biochemical, small-molecule microarray, Alexa647 label, 635/667 nm fluorescence (AID 1118); details: BSA-A647 binding, fluorescence 635 nm, higher = more signal;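 further: score merges 667 nm emission intensity and signal-to-noise per printed compound spot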
Albumin (Bos taurus), sequence (P02769 whole entry, looked up): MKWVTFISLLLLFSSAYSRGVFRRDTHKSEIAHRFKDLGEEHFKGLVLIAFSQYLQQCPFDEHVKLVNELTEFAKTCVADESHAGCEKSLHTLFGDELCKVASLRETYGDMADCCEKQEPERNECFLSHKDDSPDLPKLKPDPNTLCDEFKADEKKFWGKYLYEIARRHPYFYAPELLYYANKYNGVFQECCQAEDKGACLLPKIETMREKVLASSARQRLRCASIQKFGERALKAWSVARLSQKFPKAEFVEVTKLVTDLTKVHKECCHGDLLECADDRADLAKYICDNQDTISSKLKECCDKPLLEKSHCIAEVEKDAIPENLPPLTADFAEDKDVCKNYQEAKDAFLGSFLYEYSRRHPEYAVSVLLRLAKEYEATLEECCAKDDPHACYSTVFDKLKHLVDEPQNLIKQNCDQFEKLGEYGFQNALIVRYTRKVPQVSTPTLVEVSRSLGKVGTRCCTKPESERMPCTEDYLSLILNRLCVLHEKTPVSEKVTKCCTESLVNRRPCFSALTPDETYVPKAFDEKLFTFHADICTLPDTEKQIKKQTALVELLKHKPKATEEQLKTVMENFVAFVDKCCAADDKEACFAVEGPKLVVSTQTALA

[12] = small-molecule microarray binders of probe aXIP, primary screen, biochemical, NeuroSMM set, 635/667 nm fluorescence (AID 1119); details: higher = more signal, called active from +8 up or from −8 down;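 further: probe is the protein aXip251-270 applied at 1 µg/mL to compound-printed slides; binding of probe to printed compounds measured as 667 nm fluorescence plus signal to noise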
[13] = small-molecule binders of probe aNOTCH3, primary screen, biochemical, small-molecule microarray, 635/667 nm fluorescence (AID 1120); details: higher = more signal;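 further: probe is a biotin-tagged antibody raised against NOTCH3 rather than NOTCH3 protein; score merges spot fluorescence near 667 nm with spot signal to noise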
[14] = small-molecule binders of probe aNOTCH2, primary screen, biochemical, small-molecule microarray, 635/667 nm fluorescence (AID 1121); details: higher = more signal;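 further: score merges feature fluorescence read at 667 nm with its signal to noise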
[15] = target: Carbonic anhydrase 2 (Homo sapiens) (UniProt P00918); test: CAII small-molecule binders, profiling panel, biochemical, small-molecule microarray, Alexa647-labelled CAII (AID 1122); details: CAII-A647 binding fluorescence, higher = more signal
[16] = COS7 lysate on small-molecule microarray, probe aHis, 635 nm (AID 1123); details: COS7 cell lysate, fluorescence, higher = more signal;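 further: z-score combines 667nm fluorescence intensity with signal-to-noise per printed compound spot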
[17] = compound binding in COS7 lysate, probe aLAP1, primary screen, cell lysate, small-molecule microarray (AID 1124); details: probe aLAP1, fluorescence, higher = more signal;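 further: lysate comes from COS7 cells expressing LAP1 and is applied at 0.3 µg/mL; score merges spot fluorescence near 667 nm with signal-to-noise over triplicate slides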
[18] = tested on: Sam68 (KHDRBS1); test: Sam68 small-molecule binders, primary screen, biochemical, small-molecule microarray, 635 nm fluorescence (AID 1125); details: small-molecule microarray binding, higher = more signal;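 further: score merges 667 nm channel intensity with signal to noise over triplicate slides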
[19] = tested on: Chordin-like protein 2 (CHRDL2); test: CHRDL2 small-molecule binders, primary screen, biochemical, small-molecule microarray, 635 nm fluorescence (AID 1126); details: small-molecule microarray binding, fluorescence 635 nm; higher = more signal;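 further: printed compound slides probed with Chrdl2 protein at 4 µg/mL for 1 h at 4 C; score merges 667 nm emission intensity with signal to noise over three replicate slides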
[20] = target: Concanavalin-A (Canavalia ensiformis) (UniProt P02866); test: ConA small-molecule binders, primary screen, artefact control for SMM control protein annotation, biochemical, small-molecule microarray, Alexa647 label, 635 nm (AID 1127); details: ConA-A647 binding fluorescence, higher = more signal;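 further: z combines 667 nm emission intensity with signal-to-noise across three replicate slides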
Concanavalin-A (Canavalia ensiformis), sequence (P02866 whole entry, looked up): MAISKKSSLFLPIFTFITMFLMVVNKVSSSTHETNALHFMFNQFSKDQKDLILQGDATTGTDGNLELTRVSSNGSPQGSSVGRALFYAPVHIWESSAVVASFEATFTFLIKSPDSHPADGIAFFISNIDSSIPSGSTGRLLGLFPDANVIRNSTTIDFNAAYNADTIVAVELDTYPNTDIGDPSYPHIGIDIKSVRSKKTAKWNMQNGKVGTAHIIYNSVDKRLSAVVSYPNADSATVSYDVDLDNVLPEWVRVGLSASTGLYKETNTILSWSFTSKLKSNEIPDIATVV

Row | Structure (SMILES) | composite z-score [1] | z-score [2] | composite z-score [3] | composite z-score [4] | composite z-score [5] | composite z-score [6] | composite z-score [7] | composite z-score [8] | composite z-score [9] | composite z-score [10] | composite z-score [11] | composite Z-score [12] | composite z-score [13] | composite z-score [14] | composite z-score [15] | composite z-score [16] | composite z-score [17] | composite z-score [18] | composite z-score [19] | composite z-score [20]
1 | COCCOC(=O)N1C(=O)[C@@]2(c3cc(C#CC4(O)CCCCCC4)ccc31)[C@H](C(=O)N1CCCCCCC1)[C@H]1C(=O)O[C@H](c3ccccc3)[C@H](c3ccccc3)N1[C@@H]2c1ccc(OCCO)cc1 | 1.33 | -1.74 | 1.52 | 2.33 | 1.01 | 1.12 | 2.59 | 2.98 | 4.12 | 2.89 | 0.513 | 3.82 (inactive) | 1.73 | 0.819 | 0.705 | 3.34 | 1.35 | 1.29 | 1.52 | 1.14
2 | COCCOC(=O)N1C(=O)[C@@]2(c3ccccc31)[C@H](c1ccc(OCCO)cc1)N1[C@H](c3ccccc3)[C@H](c3ccccc3)OC(=O)[C@H]1[C@@H]2C(=O)Nc1nc2ccccc2s1 | 1.34 | -1.33 | 0.492 | 1.68 | 0.397 | 0.0431 | -0.0769 | 0.516 | 0.903 | 1.13 | 0.903 | 0.171 (inactive) | -0.0059 | -0.0089 | 0.55 | 2.74 | 0.676 | 1.3 | 0.232 | 1.17
3 | CN(C)CCCNC(=O)[C@@]1(c2ccc([N+](=O)[O-])cc2)CC(=O)N(CC23CC4CC(CC(C4)C2)C3)[C@@H]1c1ccc(CO)cc1 | 1.23 | -3.26 | 0.364 | 1.43 | 0.398 | 0.249 | 0.806 | 2.24 | 2.35 | 1.83 | 0.0561 | -0.137 (inactive) | 0.683 | 0.094 | 0.49 | 3.43 | 0.82 | 1.3 | 1.07 | 1.15
4 | C=CC[C@H](OC(=O)Nc1ccc(OC)cc1)c1ccc(O)c2ccccc12 | 1.07 | -3.63 | 0.848 | 0.107 | -0.636 | 0.0511 | 0.0469 | 0.241 | 0.505 | 1.78 | -0.343 | -0.192 (inactive) | 0.0539 | -0.124 | 0.289 | 0.865 | -0.0938 | 1.3 | 1.18 | 1.09
5 | C=CCOC(=O)[C@H]1[C@@H]2C(=O)O[C@@H](c3ccccc3)[C@@H](c3ccccc3)N2[C@@H](c2ccc(OCCOC(=O)[C@H]3C[C@H]4C(=O)N[C@@H](Cc5ccccc5)C(=O)N4[C@H]3c3cccc(OCCO)c3)cc2)[C@]12C(=O)Nc1ccc(I)cc12 | 1.38 | -1.68 | 0.692 | 0.384 | 0.334 | 0.0004 | -0.144 | -0.175 | 1.25 | 1.35 | -0.291 | 1.02 (inactive) | 0.071 | -0.117 | 0.487 | -0.0456 | 0.335 | 1.28 | 1.25 | 1.12
6 | Cc1ccc(S[C@]2(C(=O)NCc3ccccc3)CC(=O)N(C(C)C)[C@@H]2c2ccc(CO)cc2I)cc1 | 1.34 | -1.52 | -1.26 | 0.436 | 0.475 | -0.243 | -0.229 | 0.962 | 0.877 | -0.613 | 0.838 | 0.46 (inactive) | -0.221 | -0.0268 | 0.304 | 2.56 | 0.704 | -0.29 | -1.59 | -1.29
7 | COC(=O)[C@@]1(Cc2ccc(F)cc2)[C@H]2c3cc(C(=O)N4CCCC4)n(CCF)c3C[C@H]2CN1C(=O)c1ccccc1 | 1.13 | -1.43 | -0.359 | 2.74 | 1.32 | 1.04 | 1.79 | 2.99 | 2.42 | 0.602 | 1.09 | 0.803 (inactive) | 1.82 | 0.948 | 0.811 | 3.46 | 0.829 | 0.37 | 0.294 | 0.857
8 | CC[C@@H]1[C@H]2C3C(=O)N(CC)C(=O)C3CC(=O)[C@H]2[C@H](c2ccc(C)cc2)N1S(=O)(=O)c1ccc(C)cc1 (stereo not given in full) | 1.4 | -2.17 | 0.174 | 1.01 | 0.715 | -0.124 | -0.0035 | -0.115 | -0.154 | 0.484 | 0.779 | -0.337 (inactive) | 0.0271 | -0.0468 | 0.512 | 1.21 | -0.357 | 1.33 | -0.49 | 0.914
9 | O=C1c2ccccc2[C@](Cc2ccccc2I)(C(=O)NCCN2CCOCC2)[C@H](c2ccc(CO)cc2)N1Cc1ccccc1 | 1.41 | -1.79 | 0.522 | 1.25 | 0.295 | 0.359 | 0.385 | 0.482 | 0.496 | 1.64 | 0.673 | -0.52 (inactive) | 0.533 | -0.0468 | 0.377 | 1.28 | 0.369 | 1.3 | 0.286 | 1.12
10 | CON(C)C(=O)C=C1C[C@@H](c2cccc(Cl)c2)O[C@@H](c2cccc(Cl)c2)O1 | 0.151 | -3.11 | 0.158 | 0.389 | 0.3 | -0.0704 | 0.134 | -0.389 | 0.525 | 0.764 | 0.268 | 0.294 (inactive) | 0.0897 | -0.131 | 0.628 | 0.339 | 0.166 | 0.474 | 0.648 | 1.01
11 | COc1ccc(C(O)C2C=CC3C(=O)N(c4ccccc4)C(=O)C3N2Nc2ccc(C#N)cc2)c2ccccc12 (stereo not given) | 0.596 | -0.46 | -0.199 | 2.63 | 1.07 | 0.0388 | -0.0709 | 1.45 | 1.83 | 1.68 | 1.07 | 1.3 (inactive) | 0.0248 | 0.0847 | 0.734 | 2.48 | 0.537 | 1.28 | -0.32 | 1.22
